ADAM10 inh – human ADAM10 inhibitors, primary screen, biochemical, QFRET, HTS; Disintegrin and metalloproteinase domain-containing protein 10 (Homo sapiens), O14672; AID 720582, 2013; recombinant ADAM10, EDANS/DABCYL FRET peptide cleavage, 3 h; inhibition, % at 7 µM; actives 0.62% (n = 370,000);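 active means inhibition above a per-campaign cutoff equal to the mean of compounds falling between control-based bounds plus 3 SD, cut at about 20% in these data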;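 further: 0% = DMSO wells while the 100% control is not disclosed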
Target sequence (O14672 214-748 limits assumed): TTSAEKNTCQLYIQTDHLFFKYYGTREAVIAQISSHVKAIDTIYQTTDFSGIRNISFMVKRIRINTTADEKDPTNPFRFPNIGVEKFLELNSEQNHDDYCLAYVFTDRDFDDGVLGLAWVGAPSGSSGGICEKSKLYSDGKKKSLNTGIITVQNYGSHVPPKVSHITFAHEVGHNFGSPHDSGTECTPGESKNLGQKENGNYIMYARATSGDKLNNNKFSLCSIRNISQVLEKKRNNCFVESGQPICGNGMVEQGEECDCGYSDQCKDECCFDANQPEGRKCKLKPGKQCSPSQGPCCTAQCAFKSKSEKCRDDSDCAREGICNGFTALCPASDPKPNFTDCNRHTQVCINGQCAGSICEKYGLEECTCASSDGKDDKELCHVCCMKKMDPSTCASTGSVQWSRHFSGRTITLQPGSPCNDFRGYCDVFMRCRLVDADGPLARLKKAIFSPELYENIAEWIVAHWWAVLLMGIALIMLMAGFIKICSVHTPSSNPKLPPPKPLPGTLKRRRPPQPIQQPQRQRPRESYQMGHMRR
Rce1 inhib – yeast Rce1p protease inhibitors, primary screen, biochemical, fluorescence, cell-free homogeneous; CAAX prenyl protease 2 (Saccharomyces cerevisiae (strain ATCC 204508 / S288c)), Q03530; yeast membranes, quenched prenylated peptide cleavage fluorescence; calls only; actives 0.27% (n = 290,000); AID 2563, 2010;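 active means fall in fluorescence gain of 50% or more versus controls, with final raw signal at or below 3038400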;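 further: plate controls were neutral control wells for no effect and wells lacking membranes for full effect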
PLCb3 inh – human PLC-beta3 inhibitors, primary screen, biochemical, fluorescence; AID 720704, 2013; 1-phosphatidylinositol 4,5-bisphosphate phosphodiesterase beta-3 (Homo sapiens), Q01970; inhibition, % at 12.2 µM; actives 0.18% (n = 370,000); Purified PLC-beta3, fluorogenic substrate; in the data active means inhibition above about 11%;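 further: 0% = median of compound wells on plate and 100% = full blocker control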
ADAM17 inh – ADAM17 inhibitors, primary screen, biochemical, QFRET; recombinant ADAM17, EDANS/DABCYL FRET peptide cleavage; actives 0.83% (n = 370,000); inhibition, % at 6.95 µM; Disintegrin and metalloproteinase domain-containing protein 17 (Homo sapiens), P78536;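 active means inhibition above the mean of compounds lying between control limits plus 3 SD, set per campaign, cut at about 8.5% in these data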;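 further: 0% = DMSO-only wells as the low control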
PLC-gamma1 inh – PLC-gamma1 enzyme inhibitors, primary screen, biochemical, fluorescence, purified enzyme; inhibition, % at 12.2 µM; AID 720700, 2013; actives 0.84% (n = 370,000); fluorogenic substrate; in the data active means inhibition above about 9.5%
ADAM10 confirm – human ADAM10 inhibitors, confirmation, biochemical, QFRET, triplicate; actives 1% (n = 2,100); ADAM10 QFRET peptide cleavage, EDANS fluorescence; inhibition, % at 6.95 µM; shares compounds with ADAM10 inh;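 active means inhibition above about 20% chosen separately for each screening run, limit read from the data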;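 further: 0% = DMSO wells and 100% = marimastat wells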
ADAM17 ctr – ADAM17 inhibitors, counter-screen for ADAM10 exosite inhibitor project, biochemical, QFRET, high throughput; shares compounds with ADAM10 inh; ADAM17 QFRET peptide cleavage, EDANS fluorescence; inhibition, % at 6.95 µM; actives 0.5% (n = 2,100); AID 743214, 2013;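 active means mean triplicate inhibition above the solvent-only control wells' mean plus 3 SD, cut at about 12% in these data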;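 further: 0% = DMSO wells and 100% = marimastat wells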
ADAM10 counter – ADAM10 inhibitors, counter-screen for ADAM17 exosite inhibitor project, biochemical, FRET, human ADAM10; shares compounds with ADAM17 inh; recombinant ADAM10, EDANS/DABCYL FRET peptide cleavage, 3 h; actives 47% (n = 2,900); AID 743256, 2014; inhibition, % at 6.95 µM;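 active means mean inhibition over the triplicate runs exceeds the activity threshold set in the earlier primary screen, cut at about 20% in these data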;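 further: 0% = DMSO wells and 100% = marimastat wells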
ADAM17 confirm – ADAM17 inhibitors, hit retest, confirmation, biochemical, QFRET peptide cleavage | shares compounds with ADAM17 inh | recombinant ADAM17, EDANS/DABCYL QFRET peptide cleavage | inhibition, % at 6.95 µM | actives 65% (n = 2,900);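 active means mean inhibition across replicates above the hit cutoff set in the primary screen, cut at about 8.5% in these data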;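 further: 0% = DMSO wells and 100% = marimastat wells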
Numbers without * were called inactive; i = inactive; x = not tested or not shown. A selection: hits, their analogues and other compounds. The true share with any hit is near 2.1%.

SMILES	ADAM10 inh	Rce1 inhib	PLCb3 inh	ADAM17 inh	PLC-gamma1 inh	ADAM10 confirm	ADAM17 ctr	ADAM10 counter	ADAM17 confirm
NC(=O)c1ccc[n+](CC(=O)c2cccc([N+](=O)[O-])c2)c1	0	i	-9	-7	-4	x	x	x	x
Cc1ccc(C(=O)N2CCN(C3c4cccc5cccc(c45)C3NS(=O)(=O)c3ccccc3)CC2)cc1 (configuration not stated)	24*	i	0	11*	3	7	2	19	12*
O=C(COc1ncnc2ccccc12)N1CCN(c2ccccc2)CC1	-3	i	1	-3	1	x	x	x	x
NC(=O)[C@H]1CC2(CC(c3cccc(NC(=O)COc4ccc(Cl)cc4)c3)=NO2)CN1C(=O)c1ccc(Cl)cc1 (some centres not stated)	36*	i	2	14*	9	4	1	37*	22*
CCCOc1ccc(C(=O)Nc2ccc(NC(=O)c3cccs3)cc2)cc1	-3	i	0	-2	2	x	x	x	x
FC(F)Sc1ccc(NC(=S)NC2CCCCC2)cc1	25*	i	7	14*	8	4	1	15	11*
O=C(CN(c1cc(Cl)ccc1Cl)S(=O)(=O)c1ccccc1)N1CCOCC1	-7	i	-3	-1	1	x	x	x	x
COC(=O)c1cc2c(c3c4cc(F)ccc4n(S(=O)(=O)c4ccccc4)c13)C(=O)N(Cc1ccccc1)C2	4	x	-12	1	-7	x	x	x	x
CCN(CC)S(=O)(=O)c1ccc(O)c(NC(=O)c2cc(-c3cc(OC)c(OC)c(OC)c3)nc3ccccc23)c1	x	i	x	x	x	x	x	x	x
COc1cc(NC(=O)c2ccccc2)c(C)cc1NC(=O)CSc1nnc(-c2ccccc2F)n1-c1ccc(C)cc1	26*	x	-5	12*	-3	12	3	31*	18*
Nc1ccc2c(c1)Cc1cc(N)c(Cl)cc1-2	27*	x	-57	12*	-34	9	5	-5	4
COc1ccc(CCNc2oc(COc3ccc(F)cc3)nc2C#N)cc1	24*	x	2	10*	5	10	3	33*	18*
CCOc1ccc(C(=O)CCC(=O)Nc2ccc(C)c(S(=O)(=O)N3CCCCC3)c2)cc1	28*	x	-1	9.1*	2	6	3	27*	13*
COc1cc(C(=O)c2ccccc2)c(OC)cc1C(=O)Nc1ccc(O)cc1	30*	i	8	15*	6	-1	1	0	3
CCC1CCCCN1C(=O)Cn1c(=O)n(CCCC(=O)NCc2ccco2)c(=O)c2sccc21 (configuration not stated)	1	i	4	2	9	x	x	x	x
CC(=O)c1ccc(OCCCC(=O)Nc2ccc(C)c(S(=O)(=O)N3CCCCC3)c2)cc1	-9	x	-4	-4	-2	x	x	x	x
Cc1ccc2c(c1)C1C=CCC1C(C(=O)O)N2 (configuration not stated)	x	i	x	x	x	x	x	x	x
CC(C)C[C@H](NC(=O)c1nc[nH]c1C(=O)NCC(=O)OCc1ccccc1)C(=O)OC(C)(C)C	23*	i	3	8.9*	2	5	1	33*	16*
Cc1cc(C)c(N=C2SCC(=O)N2Cc2ccco2)c(C)c1	-3	i	-3	1	3	x	x	x	x
C[C@H](NC(=O)c1nc[nH]c1C(=O)NCC(=O)OC(C)(C)C)C(=O)OC(C)(C)C	-9	i	-1	-6	0	x	x	x	x
C[C@@H]1CN([C@H](C)CO)C(=O)c2cc(NC(=O)Nc3ccc(C(F)(F)F)cc3)ccc2O[C@H]1CN(C)S(=O)(=O)c1cccs1	29*	x	3	13*	3	4	2	49*	33*
COc1cc(-c2nnc(COc3ccc4ccccc4c3)o2)cc(OC)c1OC	21*	i	0	10*	4	8	3	22*	15*
N=c1n(CCCOc2ccccc2Cl)c2ccccc2n1CC(N)=O	7	i	-6	-2	0	x	x	x	x
COc1cc(NS(=O)(=O)c2ccc(NC(=S)NC(=O)/C=C/c3ccc(F)cc3)cc2)ncn1	-6	i	-4	-5	2	x	x	x	x
CCCn1c(COc2ccccc2)nc2ccccc21	-2	i	-5	-2	1	x	x	x	x
CCCCC[C@@H](C)N1C[C@@H](COCc2ccccc2)Oc2cc(N3CC[C@H](O)C3)ccc2S1(=O)=O	22*	x	0	9.1*	-1	11	3	34*	18*
C[C@H](NC(=O)c1nc[nH]c1C(=O)N[C@@H](Cc1ccccc1)C(=O)OC(C)(C)C)C(=O)OC(C)(C)C	22*	i	-2	10.0*	1	1	0	50*	24*
COc1nccnc1NS(=O)(=O)c1ccc(NC(=S)NC(=O)/C=C/c2ccc(F)cc2)cc1	24*	i	-2	10*	4	-2	0	8	7
CCOc1cc(/C=C/c2ccc3cccc([N+](=O)[O-])c3n2)cc(Cl)c1O	25*	i	9	15*	8	0	1	11	5
O=C(NCCCn1ccnc1)c1nc(Cn2cc(Br)cn2)no1	-2	i	-4	-2	0	x	x	x	x

Compound activity: PubChem, several laboratories
